PubChem BioAssay (NCATS)
Several values for one entry are separate records, joined by “and”; a condition that tells them apart may be missing. Identical values can stand only once. Results filed as inconclusive are left out. Activity calls are given as the source filed them. Unless noted, calls follow the shape of the dose curve; as a rule, active = well fitted curve in the direction sought with a large enough effect; inconclusive = small, poorly fitted or top-dose-only effect, or another doubt; inactive = no such curve, though single readings can be large; an effect the other way counts as inactive or inconclusive.

What was measured:
[1] = target: Vitamin D3 receptor (Homo sapiens) (UniProt P11473); assay: qHTS assay for small molecule agonists of vitamin D receptor signaling (AID 588543; calls by dose curve;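 also: 0% = DMSO basal and 100% = reference agonist control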)
Vitamin D3 receptor (Homo sapiens), sequence (P11473 whole entry, looked up): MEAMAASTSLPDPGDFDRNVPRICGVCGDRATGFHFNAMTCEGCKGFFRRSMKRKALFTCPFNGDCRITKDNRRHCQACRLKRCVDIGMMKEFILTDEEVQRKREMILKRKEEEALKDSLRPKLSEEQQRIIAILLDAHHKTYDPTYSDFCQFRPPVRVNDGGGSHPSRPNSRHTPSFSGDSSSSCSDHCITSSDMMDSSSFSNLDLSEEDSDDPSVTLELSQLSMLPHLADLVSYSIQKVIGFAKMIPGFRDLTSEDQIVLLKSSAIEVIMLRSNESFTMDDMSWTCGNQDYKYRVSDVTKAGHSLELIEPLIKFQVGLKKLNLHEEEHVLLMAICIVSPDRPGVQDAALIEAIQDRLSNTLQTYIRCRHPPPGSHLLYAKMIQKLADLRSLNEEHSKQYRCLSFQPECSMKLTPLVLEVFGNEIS
Procedure, shortened: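 VDR-UAS-bla HEK293T cells, 2000/well, 2% charcoal-stripped FBS; compound titration 16 h at 37 C; CCF4 beta-lactamase ratio read. Normalized to 50 nM 1-alpha,25-dihydroxyvitamin D3 (100%) and DMSO; Hill fit gives EC50, efficacy.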

[2] = qHTS assay for small molecule agonists of retinoid X receptor alpha signaling (AID 588544; calls by dose curve;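 as to activation: 0% = DMSO basal wells and 100% = reference agonist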); conditions: HEK293T RXRa-UAS-bla, beta-lactamase reporter, 18 h; 530 nm emission
[3] = target: Retinoic acid receptor RXR-alpha (Homo sapiens) (UniProt P19793); assay: as above
Retinoic acid receptor RXR-alpha (Homo sapiens), sequence (P19793 whole entry, looked up): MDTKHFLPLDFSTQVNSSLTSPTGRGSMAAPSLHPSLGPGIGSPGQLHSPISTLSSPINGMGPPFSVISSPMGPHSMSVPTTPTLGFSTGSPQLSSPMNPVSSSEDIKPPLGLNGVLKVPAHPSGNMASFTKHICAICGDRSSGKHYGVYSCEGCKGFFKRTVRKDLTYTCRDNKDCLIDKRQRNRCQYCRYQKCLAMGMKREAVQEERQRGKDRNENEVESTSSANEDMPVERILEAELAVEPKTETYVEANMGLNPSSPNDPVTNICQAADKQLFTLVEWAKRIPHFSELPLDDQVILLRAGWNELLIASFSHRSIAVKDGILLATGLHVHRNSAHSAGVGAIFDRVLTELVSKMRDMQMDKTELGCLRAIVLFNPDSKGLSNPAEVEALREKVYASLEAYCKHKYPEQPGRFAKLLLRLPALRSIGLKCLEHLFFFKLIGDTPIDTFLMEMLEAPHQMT

[4] = target: Thyroid hormone receptor beta (Homo sapiens) (UniProt P10828); assay: qHTS assay for small molecule agonists of thyroid hormone receptor beta signaling (AID 588545; calls by dose curve)
Thyroid hormone receptor beta (Homo sapiens), sequence (P10828 whole entry, looked up): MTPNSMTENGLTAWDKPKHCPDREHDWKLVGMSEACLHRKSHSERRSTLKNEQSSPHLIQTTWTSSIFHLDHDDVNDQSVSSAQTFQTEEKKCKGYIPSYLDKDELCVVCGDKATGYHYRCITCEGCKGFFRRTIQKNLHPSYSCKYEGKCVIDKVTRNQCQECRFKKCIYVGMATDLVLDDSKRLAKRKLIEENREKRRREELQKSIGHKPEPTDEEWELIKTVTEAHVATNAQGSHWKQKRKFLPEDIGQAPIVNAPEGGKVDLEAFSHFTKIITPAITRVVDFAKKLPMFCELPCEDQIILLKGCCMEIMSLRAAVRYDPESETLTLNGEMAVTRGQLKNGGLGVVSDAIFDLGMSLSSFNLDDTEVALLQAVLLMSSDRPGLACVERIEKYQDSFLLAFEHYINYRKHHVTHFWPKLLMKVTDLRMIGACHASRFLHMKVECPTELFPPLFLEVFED
Procedure, shortened: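 Agonist activity was read as beta-lactamase CCF4 fluorescence (405 ex, 460/530 em), scaled between DMSO (0%) and 10 nM T3 (100%), then Hill-fitted for EC50 and efficacy. HEK 293 TR-UAS-bla cells in 2% charcoal/dextran FBS medium were exposed 18 h at 37 C.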

[5] = qHTS assay for small molecule antagonists of retinoid X receptor alpha signaling (AID 588546; active = well fitted inhibition curve with a large enough effect in the signal ratio, with a control signal flat, not every such curve was filed as active; the % refers to the signal ratio;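 also: cells stimulated with 9-cis-retinoic acid as agonist; % is scaled to controls: 0 for no effect and ±100 for the full control effect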); conditions: HEK293T RXRa-UAS-bla, beta-lactamase ratio, antagonist mode; measured here: W530 green channel, cytotoxicity proxy
Procedure, shortened: (§1)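 Beta-lactamase reporter inhibition, read as CCF4 fluorescence ratio (ex 405, em 460/530 nm) after 2 h at RT. HEK293T UAS-bla cells, 2500/well, were stimulated with 9-cis-RA at 500 or 100 nM final alongside test compound for 18 h at 37 C.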

[6] = target: Retinoic acid receptor RXR-alpha (Homo sapiens) (UniProt P19793); assay: as above; conditions: HEK293T RXRa-UAS-bla, beta-lactamase ratio, antagonist mode
Procedure, shortened: as §1

[7] = target: Thyroid hormone receptor beta (Homo sapiens) (UniProt P10828); assay: qHTS assay for small molecule antagonists of thyroid hormone receptor beta signaling (AID 588547; active = well fitted inhibition curve with a large enough effect in the signal ratio, with a control signal flat, not every such curve was filed as active; the % refers to the signal ratio;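 also: cells stimulated with 0.4 nM T3 agonist during compound exposure; series mostly up to about 77 µM; % is scaled to controls: 0 for no effect and ±100 for the full control effect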); conditions: TR-UAS-bla HEK293, beta-lactamase ratio, antagonist mode, 18 h
Procedure, shortened: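 Inhibition of T3-driven (0.4nM final) beta-lactamase reporter activity was measured over 0.59 nM to 92 uM compound after 18 h at 37 C. The cells were GripTite HEK293 TR-UAS-bla in charcoal/dextran-stripped serum, with CCF4 ratio read-out and IC50 from Hill fits.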

[8] = qHTS assay for small molecule agonists of the antioxidant response element (ARE) signaling pathway (AID 651741; active = well fitted activation curve with a large enough effect in the signal ratio; the % refers to the signal ratio; also: % of control where 0% means no effect)
Procedure, shortened: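 Seeding 2,000 ARE-bla HepG2 cells per well preceded a 5 h incubation at 37 C/5% CO2 and a 16 h compound exposure at 37 C. Beta-lactamase reporter activity was then quantified by fluorescence after 2 h with LiveBLAzer B/G FRET substrate.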

[9] = qHTS assay for small molecule activators of the p53 signaling pathway (AID 651743; active = well fitted activation curve with a large enough effect in the signal ratio, not every such curve was filed as active; the % refers to the signal ratio; also: series mostly up to about 92 µM; % of control where 0% means no effect); conditions: HCT-116 p53RE-bla, beta-lactamase FRET ratio, 16 h; activation: stronger effect = higher value
Procedure, shortened: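 Screen for p53 pathway agonists uses stably transfected p53RE-bla HCT-116 cells, 4,000 per well, treated 16 h at 37 C with compounds in DMSO.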

[10] = qHTS assay for small molecule activators of the nuclear factor-kappa B (NF-kB) signaling pathway (AID 651749; active = well fitted activation curve with a large enough effect in the signal ratio; the % refers to the signal ratio; also: series mostly up to about 77 µM; % of control where 0% means no effect); conditions: NF-kB-bla ME-180 cells, beta-lactamase FRET ratio, 16 h; activation: stronger effect = higher value
Procedure, shortened: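 Stably transfected ME-180 line; NF-kB response element upstream of beta-lactamase. Treatment: compound or DMSO, 16 hr. Detection: fluorescent FRET substrate.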

[11] = qHTS assay for small molecule disruptors of the mitochondrial membrane potential - 5 hr assay (AID 651755; calls by dose curve; also: % is scaled to controls: 0 for no effect and ±100 for the full control effect; nearly all actives have a fitted effect of over 40% in size)
Procedure, shortened: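 HepG2, 2,000 cells/well, overnight attach; cpd or DMSO 5 hr, 37C/5% CO2; Mito-MPS 30 min 37C; fluor 490/535 + 540/590 nm.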

[12] = target: Tumor necrosis factor (Homo sapiens) (UniProt P01375); assay: qHTS assay to identify small molecules that stimulate Tumor Necrosis Factor-alpha (TNF-alpha) secretion (AID 651757; active = well fitted curve in the direction sought with a large enough effect in the signal ratio; the % refers to the signal ratio; also: 0% is about no effect)
Tumor necrosis factor (Homo sapiens), sequence (P01375 whole entry, looked up): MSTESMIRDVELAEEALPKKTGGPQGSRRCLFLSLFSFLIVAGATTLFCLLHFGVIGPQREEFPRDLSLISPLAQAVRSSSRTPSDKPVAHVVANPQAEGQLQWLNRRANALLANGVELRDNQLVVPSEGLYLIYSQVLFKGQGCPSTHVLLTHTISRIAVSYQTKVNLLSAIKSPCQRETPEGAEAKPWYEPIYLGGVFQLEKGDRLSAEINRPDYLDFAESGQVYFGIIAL
Procedure, shortened: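 Secreted TNF-alpha from compound-treated THP-1 cells (17 hrs, 37 C) was quantified with a homogeneous time-resolved fluorescence antibody assay.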

[13] = qHTS assay to identify small molecules that stimulate interleukin-8 (IL-8) secretion (AID 651758; active = well fitted activation curve with a large enough effect in the signal ratio; the % refers to the signal ratio; also: 0% is about no effect)
Procedure, shortened: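 Secreted IL-8 measured by TR-FRET sandwich (cryptate and XL665 antibodies) from THP-1 cells exposed to compound overnight (16 hrs, 37 C).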

[14] = qHTS assay for environmental chemicals that activate the Aryl hydrocarbon Receptor (AhR) signaling pathway (AID 651777); conditions: 1A2-DRE human hepatoma cells, luciferase, 24 h; activation: stronger effect = higher value; also: % of control where 0% means no effect; nearly all actives have a fitted effect of over 15% in size
Procedure, shortened: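 Following a 24 hr incubation with test chemicals at 37 C and 5% CO2, 1A2-DRE human hepatoma cells received One-Glo reagent; after 30 min at room temperature, luciferase output reflected CYP1A2 induction via AhR.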

[15] = target: Peroxisome proliferator-activated receptor alpha (Homo sapiens) (UniProt Q07869); assay: qHTS assay for small molecule agonists of the peroxisome proliferator-activated receptor alpha (PPARalpha) signaling pathway (AID 651778); conditions: PathHunter PPARalpha complementation, chemiluminescence, 6 h; stronger effect = higher value; also: % of control where 0% means no effect
Peroxisome proliferator-activated receptor alpha (Homo sapiens), sequence (Q07869 whole entry, looked up): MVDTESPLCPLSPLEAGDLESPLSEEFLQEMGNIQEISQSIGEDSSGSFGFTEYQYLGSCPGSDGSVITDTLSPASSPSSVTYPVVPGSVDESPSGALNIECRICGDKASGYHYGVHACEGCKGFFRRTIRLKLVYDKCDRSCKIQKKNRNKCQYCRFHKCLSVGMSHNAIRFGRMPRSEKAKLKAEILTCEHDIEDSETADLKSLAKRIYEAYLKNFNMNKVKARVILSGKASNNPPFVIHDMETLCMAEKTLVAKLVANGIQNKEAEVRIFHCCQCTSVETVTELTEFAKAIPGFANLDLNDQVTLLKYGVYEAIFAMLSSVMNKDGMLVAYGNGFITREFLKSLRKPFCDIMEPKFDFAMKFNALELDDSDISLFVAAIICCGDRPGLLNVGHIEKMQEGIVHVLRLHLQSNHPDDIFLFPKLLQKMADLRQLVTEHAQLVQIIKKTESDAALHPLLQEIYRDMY
Procedure, shortened: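 Chemiluminescence from complemented enzyme reported PPARalpha activation in cells after 6 hr of compound treatment at 37 C. The detection reagent was incubated for 60 min at room temperature, and compounds were scored as agonists.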

[16] = qHTS assay for small molecule agonists of the antioxidant response element (ARE) signaling pathway measured by Nrf2-dependant transcriptional activity (AID 720636; active = well fitted curve in the direction sought with a large enough effect in the repeat runs; an effect the other way counts as inactive or inconclusive;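 also: HepG2 cells with an ARE-driven luciferase reporter; % of control where 0% means no effect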)
Procedure, shortened: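 ONE-Glo luminescence, read 30 min after reagent addition at room temperature, reflected ARE reporter activity in HepG2 cells that had been incubated with compound for 16 hr at 37 C in 1% dialyzed FBS.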

[17] = qHTS assay for small molecule agonists of the antioxidant response element (ARE) signaling pathway measured by Nrf2-dependant transcriptional activity - cell viability counter screen (AID 720653; active = well fitted curve in the direction sought with a large enough effect in the repeat runs; an effect the other way counts as inactive or inconclusive; also: % is scaled to controls: 0 for no effect and ±100 for the full control effect); conditions: ARE-bla HepG2 viability, CellTiter-Glo ATP luminescence, 16 h; stronger effect = lower value
Procedure, shortened: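 Cytotoxicity counter screen: intracellular ATP quantified by CellTiter-Glo luminescence in the same ARE-bla HepG2 plates, after 16 h compound exposure and a 2 h beta-lactamase substrate step.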

[18] = qHTS assay for cell viability of HEK293 cells (AID 743288); conditions: ATP luminescence (CellTiter-Glo), 18 h; max response: stronger effect = lower value; also: % is scaled to controls: 0 for no effect and ±100 for the full control effect; nearly all actives have a fitted effect of over 50% in size
Procedure, shortened: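 Parental HEK293 cells, 2,000 per well, preincubated at least 5 h at 37 C, then exposed to compounds in DMSO for 18 h at 37 C. Viability by CellTiter-Glo ATP luminescence after 30 min at room temperature.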

[19] = target: Rap guanine nucleotide exchange factor 3 (Homo sapiens) (UniProt O95398); assay: Confirmatory qHTS for antagonist of cAMP-regulated guanine nucleotide exchange factor 3 (EPAC1) (AID 1645880);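 also: plate controls were DMSO only for no effect and full effect of the ATA control for full effect; nearly all actives have a fitted effect of over 55% in size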
Rap guanine nucleotide exchange factor 3 (Homo sapiens), sequence (O95398 whole entry, looked up): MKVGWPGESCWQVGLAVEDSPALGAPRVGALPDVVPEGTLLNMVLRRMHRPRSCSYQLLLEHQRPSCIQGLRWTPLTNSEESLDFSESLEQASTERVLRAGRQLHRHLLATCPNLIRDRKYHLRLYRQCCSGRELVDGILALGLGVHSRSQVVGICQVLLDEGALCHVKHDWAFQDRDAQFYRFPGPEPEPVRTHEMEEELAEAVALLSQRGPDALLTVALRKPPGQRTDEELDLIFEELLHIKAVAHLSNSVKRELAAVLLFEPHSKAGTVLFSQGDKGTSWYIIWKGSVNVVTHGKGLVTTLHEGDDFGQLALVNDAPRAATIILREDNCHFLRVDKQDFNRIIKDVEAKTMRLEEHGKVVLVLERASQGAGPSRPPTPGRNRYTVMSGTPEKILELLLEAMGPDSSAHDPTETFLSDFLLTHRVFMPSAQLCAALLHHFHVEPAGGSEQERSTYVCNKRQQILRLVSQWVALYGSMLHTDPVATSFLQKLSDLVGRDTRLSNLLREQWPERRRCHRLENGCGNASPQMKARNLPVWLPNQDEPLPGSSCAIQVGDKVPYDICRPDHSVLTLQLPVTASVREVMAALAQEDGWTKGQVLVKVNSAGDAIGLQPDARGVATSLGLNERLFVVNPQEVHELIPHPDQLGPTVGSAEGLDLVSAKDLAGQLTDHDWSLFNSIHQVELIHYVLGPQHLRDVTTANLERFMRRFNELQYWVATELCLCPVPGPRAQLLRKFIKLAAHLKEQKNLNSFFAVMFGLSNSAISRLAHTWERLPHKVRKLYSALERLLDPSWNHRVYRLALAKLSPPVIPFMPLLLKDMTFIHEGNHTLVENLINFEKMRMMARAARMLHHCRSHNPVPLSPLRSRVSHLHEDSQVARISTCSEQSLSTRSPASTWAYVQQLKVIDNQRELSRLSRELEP
Procedure, shortened: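 Nucleotide exchange uses 100 nM EPAC1, 250 nM RAP1B-BODIPY-GDP and 50 uM GDP, with compounds in a concentration-titration series. After 5 min at room temperature, fluorescence (480 nm ex/540 nm em) is read every 5 min for 30 min. Data are normalized to control ATA and DMSO.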

[20] = target: Rap guanine nucleotide exchange factor 3 (Homo sapiens) (UniProt O95398); assay: Confirmatory qHTS for agonist of cAMP-regulated guanine nucleotide exchange factor 3 (EPAC1) (AID 1645881);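 also: EPAC1 catalysed release of BODIPY-GDP from Rap1B seen as fluorescence loss; 100% = effect of cAMP agonist control; nearly all actives have a fitted effect of over 75% in size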
[21] = target: Rap guanine nucleotide exchange factor 4 (Homo sapiens) (UniProt Q8WZA2); assay: Confirmatory qHTS for agonist of cAMP-regulated guanine nucleotide exchange factor 4 (EPAC2) (AID 1645884);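 also: nucleotide exchange releases bodipy-GDP from Rap1 and this lowers its fluorescence; % is scaled to controls: 0 for no effect and ±100 for the full control effect; nearly all actives have a fitted effect of over 65% in size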
Rap guanine nucleotide exchange factor 4 (Homo sapiens), sequence (Q8WZA2 whole entry, looked up): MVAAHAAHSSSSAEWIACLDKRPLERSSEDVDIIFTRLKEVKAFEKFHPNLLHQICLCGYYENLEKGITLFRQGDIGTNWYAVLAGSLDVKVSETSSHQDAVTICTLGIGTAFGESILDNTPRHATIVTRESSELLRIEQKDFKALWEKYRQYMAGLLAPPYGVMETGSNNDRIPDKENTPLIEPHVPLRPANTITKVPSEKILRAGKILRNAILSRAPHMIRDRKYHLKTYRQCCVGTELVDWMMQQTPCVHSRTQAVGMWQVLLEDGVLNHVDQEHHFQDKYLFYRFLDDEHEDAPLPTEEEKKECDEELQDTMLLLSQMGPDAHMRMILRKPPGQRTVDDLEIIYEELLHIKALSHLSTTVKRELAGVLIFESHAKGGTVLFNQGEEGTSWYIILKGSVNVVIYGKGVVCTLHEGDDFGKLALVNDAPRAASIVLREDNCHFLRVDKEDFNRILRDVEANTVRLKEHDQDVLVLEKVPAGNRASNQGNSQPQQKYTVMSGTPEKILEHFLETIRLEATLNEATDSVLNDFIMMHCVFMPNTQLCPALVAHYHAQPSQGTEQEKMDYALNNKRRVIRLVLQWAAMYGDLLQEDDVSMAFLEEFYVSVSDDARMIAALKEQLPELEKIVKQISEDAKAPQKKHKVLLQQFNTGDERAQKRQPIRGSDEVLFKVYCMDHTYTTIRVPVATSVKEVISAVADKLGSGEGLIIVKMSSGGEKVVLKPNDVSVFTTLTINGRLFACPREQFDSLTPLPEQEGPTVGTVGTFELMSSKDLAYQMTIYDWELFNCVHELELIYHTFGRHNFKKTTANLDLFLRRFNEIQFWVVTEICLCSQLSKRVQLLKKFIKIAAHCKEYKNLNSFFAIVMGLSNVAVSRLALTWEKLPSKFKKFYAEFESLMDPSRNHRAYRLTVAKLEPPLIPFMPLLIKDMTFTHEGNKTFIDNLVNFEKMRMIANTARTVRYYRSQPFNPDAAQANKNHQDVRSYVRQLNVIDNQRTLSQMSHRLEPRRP

[22] = target: Nuclear receptor subfamily 1 group I member 2 (Rattus norvegicus) (UniProt Q9R1A7); assay: qHTS assay for small molecule activators of the rat pregnane X receptor (rPXR) signaling pathway (AID 651751; call rule not given here; also: 0% is about no effect); conditions: rPXR reporter cells, luciferase (One-Glo), 24 h
Nuclear receptor subfamily 1 group I member 2 (Rattus norvegicus), sequence (Q9R1A7 whole entry, looked up): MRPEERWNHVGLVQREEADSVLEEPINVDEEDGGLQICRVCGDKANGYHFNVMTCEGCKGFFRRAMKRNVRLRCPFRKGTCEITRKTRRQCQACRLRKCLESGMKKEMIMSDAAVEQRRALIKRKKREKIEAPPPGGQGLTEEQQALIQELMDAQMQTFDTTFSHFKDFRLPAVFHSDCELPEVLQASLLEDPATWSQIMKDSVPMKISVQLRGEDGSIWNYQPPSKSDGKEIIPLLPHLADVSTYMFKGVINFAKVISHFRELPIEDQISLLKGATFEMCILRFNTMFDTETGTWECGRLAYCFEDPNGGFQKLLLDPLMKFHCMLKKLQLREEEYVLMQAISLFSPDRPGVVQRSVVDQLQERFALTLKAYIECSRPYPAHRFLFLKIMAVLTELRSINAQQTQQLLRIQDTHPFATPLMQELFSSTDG

[23] = qHTS assay for small molecule activators of the human pregnane X receptor (PXR) signaling pathway (AID 720659; call rule not given here; also: 0% is about no effect)

CCCCOC(=O)c1ccccc1C(=O)OCCCC
inactive: outcome [1] | Potency [3] | outcome [4] | max response [6] -10.9% | activity change % (negative = inhibition) [7] 17.1% and -3.92% | Potency [8] | activation [9] -2.51% and -0.006% | activation [10] -1.75% and -1.98% | Potency [11] | outcome [12] | Potency [13] | activation [14] -0.984% and 1.91% | max response [15] -1.47% and -0.868% | outcome [16] | max response [17] -12.7% and 12.7% | max response [18] -1.27% and -9.6% | Potency [19] | Potency [20] | Potency [21] | max response [22] 4.96% and 5.3% | outcome [23]
-8.82% and -0.286%: max response [2]
-3.09%: max response [5]
